Screening data (PubChem BioAssay)
TcdB GH inh: blocks C. difficile toxin B glycohydrolase activity; P18177; TcdB glycohydrolase enzymatic assay, plate reader; inhibition, % at 9.99 µM; 0.24% of 350,000 active; AID 652162; in the data active = inhibition above about 10%
Yp Topo-I inh: inhibitors of Yersinia pestis topoisomerase I; Y. pestis Topo-I cleavage product accumulation, plate reader; activity, % at 10 µM; AID 504884; 0.064% of 360,000 active; in the data active = activity above about 50%, passing the limit was not always enough
PrP 5UTR inh: inhibition of PrP 5' UTR reporter expression | cell-based PrP 5' UTR mRNA reporter, plate reader | inhibition, % (concentration not given with the values) | 0.35% of 340,000 active | AID 488862; in the data active = inhibition above about 52%; note: 0 = median of the neutral control wells
Mtb BioA inh: inhibitors of Mycobacterium tuberculosis BioA enzyme. purified M. tuberculosis BioA enzyme, plate reader. 0.096% of 360,000 active. inhibition, % at 9.99 µM; in the data active = inhibition above about 40%
FadD28 FP inh: inhibitors of Mycobacterium tuberculosis FadD28 bisubstrate binding. 0.22% of 360,000 active. inhibition, % at 12.5 µM. FadD28 bisubstrate probe binding, fluorescence polarization; in the data active = inhibition above about 8.5%, passing the limit was not always enough
PfHsp40 rescue: restores yeast growth despite PfHsp40 toxicity; S. cerevisiae expressing PfHsp40, growth rescue, ATP luminescence; AID 504582; growth rescue, % at 12.5 µM; 0.68% of 340,000 active; in the data active = growth rescue above about 28%, passing the limit was not always enough;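 note: yeast W303a lacking pdr1 and pdr3 grown in galactose medium; growth measured after three days at 30 °C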
Active calls of the source: *; ? = inconclusive; . = not tested or not shown. Hits are enriched below; roughly 1.2% of the tested compounds scored in any of these assays.

SMILES	TcdB GH inh	Yp Topo-I inh	PrP 5UTR inh	Mtb BioA inh	FadD28 FP inh	PfHsp40 rescue
CSc1nc(Cl)cc(Nc2ccc(O)cc2)n1	15*	-13	-31	.	-3	-1
COc1cccc(/C=N/Nc2ncnc(Cl)c2N)c1O	-10	-3	16	.	1	16
COc1ccc(Cl)cc1NC(=S)NC1CCCC1	15*	-3	1	-1	-2	-2
Cc1cccc(NC(=O)C(=O)NNC(=O)c2ccc(C(C)(C)C)cc2)c1	1	-6	-21	-5	-1	0
C[C@H](CO)N1C[C@H](C)[C@@H](CN(C)S(=O)(=O)c2cn(C)cn2)Oc2c(NC(=O)Nc3cccc4ccccc34)cccc2C1=O	-7	.	.	-1	.	.
Oc1ccc(O)c2c1C1(Cl)C(Cl)=C(Cl)C2(Cl)C1(Cl)Cl	-2	-17	-11	7	-1	83*
CCS(=O)(=O)Nc1ccc2c(c1)C(=O)N(C)[C@H]1CC[C@@H](CC(=O)N[C@@H]3CCN(Cc4ccccc4)C3)O[C@@H]1CO2	.	.	.	0	.	.
CC1=C/C(=C(/c2cc(C)c(O)c(Br)c2)c2ccccc2S(=O)(=O)O)C=C(Br)C1=O	4	60*	11	.	2	3
Cc1cc(C)c2nc(NNC(=O)c3ccc(S(=O)(=O)N4CCc5ccccc5C4)cc3)sc2c1	0	-9	17	0	0	0
C[C@H]1CN([C@@H](C)CO)C(=O)c2cc(NS(=O)(=O)c3ccc(Cl)cc3)ccc2O[C@@H]1CN(C)Cc1ccc2c(c1)OCO2	0	.	.	0	.	.
C[C@H](CO)N1C[C@H](C)[C@H](CN(C)C(=O)C2CC2)Oc2cc(-c3ccccc3F)ccc2S1(=O)=O	-1	.	.	-2	.	.
COc1ccc(C[C@@H]2CCc3cnnn3COC[C@@H](c3ccccc3)NC2=O)cc1	1	.	.	.	.	.
COc1cc(/C=C2/C(=O)NN(c3cccc(C)c3)C2=O)cc([N+](=O)[O-])c1O	-1	-7	12	.	?	2
Cc1ccc(COc2ccc(Br)cc2/C=N/O)cc1	.	-8	-79	-1	-3	450*
COc1ccc(NC(=O)CSc2ccc(-c3ccccn3)nn2)cc1OC	1	1	-50	-2	-3	215*
C[C@@]12CCC3[C@@](CCC4[C@@]3(C)CCC[C@@]4(C)C(=O)NCc3ccccc3)(CC1=O)C2 (stereo not given in full)	1	13	-34	-1	-5	346*
CCOC(=O)NNc1ccc2nonc2c1[N+](=O)[O-]	.	.	-21	.	.	124*
CCOC(=O)Nc1ccc(OC(=O)Oc2ccc(NC(=O)OCC)cc2)cc1	12*	6	3	.	0	0
COc1ccc2nc(NC3=NCCN3)sc2c1	-2	-2	-85	1	-2	126*
CCOc1cc(/C=N/O)ccc1OCc1ccc(C)cc1	11*	16	-49	.	0	4
CC(=O)c1ccc(C(=O)Nc2nnc(-c3ccc(Cl)cc3)o2)cc1	-6	4	-16	2	-3	0
COc1cccc(CNC(=O)CSc2ccc(-c3ccccn3)nn2)c1	1	3	2	.	-2	357*
COc1ccc(OC)c(/C=C/c2ccnc3ccccc23)c1	2	36	-19	.	-5	2
COc1ccc2c3c([nH]c2c1)[C@H](CO)N(C(C)=O)CC31CN(C(C)=O)C1	3	.	.	.	.	.
Cc1ccc[n+](CC(=O)c2ccc(-c3ccccc3)cc2)c1	0	7	-20	6	-3	-1
SMILES	TcdB GH inh	Yp Topo-I inh	PrP 5UTR inh	Mtb BioA inh	FadD28 FP inh	PfHsp40 rescue
C[C@H]1CN([C@@H](C)CO)C(=O)Cc2cc(N(C)C)ccc2O[C@@H]1CN(C)Cc1ccc2c(c1)OCO2	-6	.	.	-1	.	.
Cc1ccc([C@H]2C(C(=O)O)=CC[C@@H](c3ccc(Cl)cc3)N2S(=O)(=O)c2ccc(C)cc2)cc1	0	8	8	1	-5	46*
CCC(=O)NNC(=S)NC(=O)c1ccc(C)cc1	2	4	-46	.	-1	69*
O=C(Nc1nnc(-c2ccccc2)o1)c1ccc(Cl)cc1	.	-5	-19	-1	-1	252*
COc1ccc2c(/C=N/Nc3ccc(C(=O)O)cc3)c[nH]c2c1	3	-15	.	2	14*	1
Cc1cccc(N=C2NC(=O)CS2)c1	.	5	-23	3	-4	-2
O=C(C[C@H]1C[C@H]2c3cc(NC(=O)Nc4ccccc4F)ccc3O[C@H]2[C@H](CO)O1)NCc1ccncc1	0	.	.	0	.	.
O=[N+]([O-])c1cc(Br)ccc1NS(=O)(=O)c1ccccc1	19*	3	-6	1	-1	65*
NC(=O)c1c(Br)n(C2OC(CO)C(O)C2O)c2ncnc(N)c12 (stereo not given)	1	3	16	.	-1	-2
COc1ccccc1OCc1cc(C(=O)N2CCN(C)C(c3ccccc3)C2)no1 (stereo not given)	-3	25	-65	2	-2	-1
O=C(Nc1ccc2c(c1)[C@H]1C[C@H](CC(=O)N3CCc4ccccc4C3)O[C@H](CO)[C@H]1O2)c1cccnc1	-1	.	.	36	.	.
O=C(O)CC(C(=O)O)N1C(=O)/C(=C/C=C/c2ccco2)SC1=S (stereo not given)	-1	-14	-7	-1	?	14
COC(=O)c1cc(=O)n(-c2ccc(C(F)(F)F)cc2)[nH]1	0	-3	-13	-3	3	190*
CCOC(=O)c1sc2nc(CC(=O)OC)nc(NCCN(CC)CC)c2c1C	.	7	-3	2	-5	74*
CNC(=O)C[C@H]1CC[C@@H]2[C@H](COC[C@@H](O)CN2Cc2ccc(C(F)(F)F)cc2)O1	1	.	.	-1	.	.
c1ccc(Cn2cc(-c3cccnc3)cn2)cc1	1	5	-19	1	1	553*
CSCCC(NC(N)=O)C(=O)NCc1ccc(Cl)cc1 (stereo not given)	.	9	-23	-1	-1	80*
C[C@H]1CN([C@@H](C)CO)S(=O)(=O)c2ccc(-c3ccc(C(=O)N(C)C)cc3)cc2O[C@H]1CN(C)Cc1ccccc1C(=O)O	0	.	.	0	.	.
O=c1c(O)cccc2cc(O)c(O)c(O)c12	-10	-24	8	-4	16*	627*
CCN1CCN(C(=S)NC(=O)c2cccs2)CC1	0	1	-14	-1	-1	0
CNC(=O)C[C@H]1CC[C@@H]2[C@H](COc3ccc(NC(=O)c4ccc(OC)cc4)cc3C(=O)N2C)O1	17*	.	.	13	.	.
Cc1ccc(C)c(S(=O)(=O)Nc2ccc(O)c3ccccc23)c1	0	-9	-20	0	0	0
COc1ccc(C2=CC3=C(Br)C(=O)C(C)(OC(=O)c4cccs4)C(=O)C3=CO2)cc1 (stereo not given)	-1	-9	-21	-2	16*	-2
CCCn1c(=O)c(C(=O)NCCc2ccc(OC)c(OC)c2)c(O)c2ccccc21	1	1	-23	-1	-2	192*
CO[C@@H]1CN(C)C(=O)c2ccc(NC(=O)CC(F)(F)F)cc2OC[C@@H](C)N(CC2CC2)C[C@@H]1C	0	.	.	.	.	.
Cc1nc(S(=O)(=O)N(C)Cc2ccccc2)c(C#N)c(C)c1Cl	64*	7	-2	0	-3	1
